Test results: PubChem BioAssay AID488890 (Southern Research Specialized Biocontainment Screening …, 2010)
The whole screen tested about 320,000 compounds, of which about 1,300 (0.41%) were called active. Another 3% or so got no clear call; they are omitted. No rule for the calls is given here. The list is a sample of the results. Potency and affinity values are given separately.

Assay: growth inhibition of non-replicating M. tuberculosis (AID 488890);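 also: plate controls were DMSO cells for no effect and high antibiotic wells for full effect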
Settings: Mycobacterium tuberculosis non-replicating, at 25 µM, stronger effect = higher value
`Cc1cc(C)cc(NC(=O)C2C3C=CC4(O3)C2C(=O)N(CCCN2CCCCC2)C4C(=O)NC2CCCCC2)c1` (centres undefined) showed an inhibition of 8.2%.
`Cc1cc(OC(=O)c2ccc(S(=O)(=O)N3CCCCC3)cc2)c([N+](=O)[O-])c(=O)[nH]1` gave an inhibition of -2.75%.
Work on `Cc1cc(C(=O)OCC(=O)Nc2cc(Cl)ccc2C)c(C)o1` yielded an inhibition of 0.98%.
Work on `O=C(NCc1ccco1)c1ccc(NS(=O)(=O)c2cccc(F)c2)cc1` yielded an inhibition of 29.2%.
Work on `CC(C)COc1ccc(C(=O)Nc2ccc(N3CCOCC3)cc2N2CCOCC2)cc1` yielded an inhibition of 43%.
For `O=c1oc2c(O)cccc2cc1-c1nc2ccccc2[nH]1`, the inhibition was 7.2%.
Compound `COc1ccc(-c2cc3cccc(OC)c3oc2=O)cc1` has an inhibition of 24.1%.
With `COc1cccc2cc(-c3nnc(-c4ccccc4)o3)c(=O)oc12` the inhibition was 79.1%.
Compound `COc1cccc2cc(-c3ccccc3)c(=O)oc12` has an inhibition of 54.4%.
With `O=C(CNS(=O)(=O)c1ccc(Cl)c(C(F)(F)F)c1)NC1CCCCC1` the inhibition was 20.4%.
With `N#CCSc1nnc(Cc2ccc3c(c2)OCO3)o1` the inhibition was 73.3%.
For `CC(=O)CSc1nnc(Cc2ccc3c(c2)OCO3)o1`, the inhibition was 73.1%.
For `Cn1nc(-c2ccccc2)c(COC(=O)c2cccc(Cl)c2)c1S(=O)(=O)c1ccccc1`, the inhibition was -7.33%.
In the case of `CCCC(=O)Nc1cccc(-c2nc3ccccc3o2)c1`, the inhibition is reported as -1.01%.
For `CCC(CC)C(=O)Nc1cccc(-c2nc3ccccc3o2)c1`, the inhibition was -1.13%.
With `CC(=O)Nc1cccc(-c2nc3ccccc3o2)c1` the inhibition was 8.44%.
For `CC(=O)Nc1ccc(-c2nc3ccccc3c(=O)o2)cc1`, the inhibition was 68.8%.
In the case of `CC(C)C(=O)Nc1cccc(-c2nc3ccccc3o2)c1`, the inhibition is reported as 9.28%.
Compound `O=C(Nc1cccc(-c2nc3ccccc3c(=O)o2)c1)c1ccccc1` has an inhibition of 60.9%.
With `O=C(Nc1ccc2nc(-c3ccccc3)oc2c1)c1ccco1` the inhibition was -0.45%.
With `CCCC(=O)Nc1cccc(-c2nc3cc(C)c(C)cc3o2)c1` the inhibition was -4.03%.
Work on `O=P(Oc1ccccc1)(Oc1ccccc1)C(O)c1ccc(Cl)cc1` (centres undefined) yielded an inhibition of -12%.
For `COc1cccc(CN2CCNC(=O)C2CC(=O)NC2Cc3ccccc3C2)c1` (centres undefined), the inhibition was -15.6%.
`COc1ccc(C(=O)/C=C\N2CCOCC2)cc1` gave an inhibition of 10.4%.
In the case of `COCCNC(=S)N1CCC(NC(=O)Nc2ccc(C)cc2)CC1`, the inhibition is reported as -2%.
In the case of `O=C(NCCCNC(=O)c1ccco1)c1ccc(F)cc1`, the inhibition is reported as -2.4%.
`CC(=O)N1N=C(c2ccc(Cl)cc2)CC1c1ccc([N+](=O)[O-])cc1` (centres undefined) gave an inhibition of -10.2%.
Compound `O=C(c1ccc([N+](=O)[O-])cc1)N1CCSC1c1ccc(Cl)cc1` (centres undefined) has an inhibition of 6.9%.
With `COc1ccccc1CNC(=O)CCCn1nc(C)c2c(C)n(-c3ccccc3)nc2c1=O` the inhibition was 5.28%.
`O=C(CNC(=O)N1CC(=O)Nc2ccccc21)Nc1cc(Cl)ccc1Cl` showed an inhibition of 5.7%.
`CN1C(=O)N(C)C(c2ccccc2Cl)C2=C1CC(C)(C)CC2=O` (centres undefined) gave an inhibition of 1.21%.
`Brc1ccc(N/N=C(/N=Nc2nn[nH]n2)c2ccccc2)cc1` gave an inhibition of 76.2%.
Compound `O=C(O)c1ccc(N=N/C(=N\Nc2ccc(C(=O)O)cc2)c2ccccc2)cc1` has an inhibition of 29.9%.
In the case of `CCOC(=O)c1nc(C)nc(Sc2n[nH]c(-c3cc(C(F)(F)F)cc(C(F)(F)F)c3)n2)c1C`, the inhibition is reported as 46.5%.
In the case of `O=C(O)c1ccccc1C(=O)Nc1ccc(S(=O)(=O)NC2CCCCC2)cc1`, the inhibition is reported as -4.02%.
In the case of `CCC(C)C(NC(=O)c1ccccc1NC(=O)c1ccc(OC)cc1)C(=O)NCCCn1ccnc1` (centres undefined), the inhibition is reported as 7.04%.
In the case of `CC1(N(O)/C=C2\C=CC=CC2=O)CCCCC1=O` (centres undefined), the inhibition is reported as 3.64%.
With `O=C(CN1CCN(S(=O)(=O)c2ccccc2F)CC1)Nc1ccccc1C(=O)c1ccccc1` the inhibition was 27.9%.
With `Cc1onc(-c2c(Cl)cccc2Cl)c1C(=O)O/N=C(\C#N)c1c(Cl)cccc1Cl` the inhibition was 4.59%.
Work on `Cc1onc(-c2ccccc2Cl)c1C(=O)O/N=C(\N)c1ccccc1` yielded an inhibition of 10.2%.
For `Cc1onc(-c2cccc(Cl)c2Cl)c1C(=O)O/N=C(\N)c1ccc([N+](=O)[O-])o1`, the inhibition was 60%.
Compound `C/C(=N\OC(=O)c1c(-c2c(F)cccc2Cl)noc1C)c1nccs1` has an inhibition of 4.04%.
With `O=C(O)c1cccc2c1C(=O)c1ccc(-c3ccc(OC(F)(F)F)cc3)cc1S2(=O)=O` the inhibition was -2.64%.
`O=[N+]([O-])c1cc(/C=N/OCc2c(Cl)cccc2Cl)ccc1N1CCOCC1` gave an inhibition of 22.5%.
Work on `CCOC(=O)N1CCN(c2ccc(Cl)c(Cl)c2)CC1` yielded an inhibition of 75.6%.
Work on `COC(=O)N1CCN(c2ccc(Cl)c(Cl)c2)CC1` yielded an inhibition of 39%.
Work on `Cc1cc(Cl)c(S(=O)(=O)N2CCN(c3cccc(C)c3C)CC2)cc1OCC(N)=O` yielded an inhibition of 6.33%.
`COC(=O)c1[nH]c2ccc(C)cc2c1NC(=O)C1=COCCO1` gave an inhibition of 2.53%.
In the case of `COc1ccc(C(=O)NCCNC(=O)c2ccccn2)cc1`, the inhibition is reported as -3.54%.
Work on `O=C(N/N=C(\c1ccccc1)c1cccnc1)c1ccc(O)cc1` yielded an inhibition of -6.44%.
`O=C(c1cccc([N+](=O)[O-])c1)c1ccccn1` showed an inhibition of 2.21%.
For `COc1cccc(C(=O)NCCNC(=O)c2ccccn2)c1`, the inhibition was -10.9%.
`C/C(=N/NC(=O)CNC(=O)c1ccccn1)c1cccc([N+](=O)[O-])c1` showed an inhibition of -4.01%.
For `O=C(N/N=C(\c1ccccc1)c1cccnc1)c1cc(O)ccc1O`, the inhibition was 30.3%.
`COc1cc(C(=O)N/N=C(\c2ccccc2)c2ccccn2)cc(OC)c1OC` showed an inhibition of 43.4%.
`COc1ccc(C(=O)NNC(=O)c2ccccn2)cc1` showed an inhibition of 12.8%.
In the case of `C(=N\N1CCN(Cc2ccccc2)CC1)/c1ccc(-c2ccccc2)cc1`, the inhibition is reported as 43%.
With `Cc1ccc(CNC(=O)Cn2nnc(C(=O)Nc3cccc(C)c3C)c2N)cc1` the inhibition was -3.98%.
With `CC(C)c1ccccc1NC(=O)c1ccccc1NC(=O)C1CCCCC1` the inhibition was -1.84%.
Compound `COc1ccc(C)cc1-n1nnnc1SCC(=O)Nc1cccnc1Cl` has an inhibition of 17.6%.
For `O=C(NCC(=O)N1CCN(c2ccccn2)CC1)c1ccc(Br)o1`, the inhibition was -3.21%.
`Cc1ccc(COC(=O)NCc2cccnc2)cc1` gave an inhibition of 4.06%.
Work on `Cc1cc(C)c(C)c(S(=O)(=O)Nc2ccc(C(=O)N3CCCC3)cc2)c1C` yielded an inhibition of 5.64%.
`O=[N+]([O-])c1ccc2nonc2c1Nc1cccc(F)c1` gave an inhibition of 32.1%.
`O=C(CCCN1CCC(c2ccccc2)C1)c1ccc2c(c1)OCCO2` (centres undefined) gave an inhibition of 12.3%.
With `COc1cc(C(=O)N2CCN(C(=O)c3ccccc3)CC2)cc(OC)c1OC` the inhibition was -17.1%.
`COc1ccc(-n2nc3c(c2NC(=O)c2ccco2)CS(=O)(=O)C3)cc1` gave an inhibition of 3.65%.
Work on `CC(/C=N/N1CCN(c2ccc(C)cc2)CC1)=C\c1ccccc1` yielded an inhibition of 10.7%.
Work on `COc1ccccc1N1CCN(C(=O)c2sc3nc(-c4ccc(F)cc4)cn3c2C)CC1` yielded an inhibition of 40.2%.
